Assay results taken from PubChem BioAssay (NCATS).
Unmarked numbers belong to inactive results. Results filed as inconclusive are left out. Calls of active or inactive are those of the source. Unless noted, the call rests on the fitted dose curve; in most records, active means well fitted curve in either direction with a large enough effect (not every such curve was filed as active); inconclusive means small, poorly fitted or top-dose-only effect, or another doubt; inactive means flat fitted curve, though single readings scatter.

Assays:
[1] = molecular target: Lysosomal acid glucosylceramidase (Homo sapiens) (UniProt P04062); test: Glucocerebrosidase-p2 (AID 348; in the data active means potency below about 10 µM; further: potency means the concentration at half of the fitted maximal effect); details: purified GBA, blue fluorogenic substrate, 40 min
In short: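 Normal human glucocerebrosidase (0.2 nM) with blue fluorogenic substrate (80 uM final) in citrate/phosphate pH 5.9 with 10mM sodium taurocholate, 0.01% tween-20; 40 min RT, NaOH/glycine stop; fluorescence Ex 365/Em 440; AC50 from a titration from 0.6 nM upwards.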

[2] = AP1 Signaling Pathway (AID 357); details: ME-180 AP-1-bla reporter, EGF-induced, beta-lactamase ratio, 5 h; at 7.69 µM (top of the series) unless noted; further: on the % scale 0 is the no-effect control and ±100 the full control effect
In short: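 ME-180 cells with beta-lactamase reporter under AP-1 response element, stimulated with EC50 EGF; compounds tested in titration series, 5 h at 37 °C. CCF4 substrate added 2.5 h at room temperature; 460/530 nm emission ratio gave %activity and AC50.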

[3] = molecular target: Cytochrome P450 1A2 (Homo sapiens) (UniProt P05177); test: p450-cyp1a2 (AID 410; calls by dose curve; further: potency means the concentration at half of the fitted maximal effect;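 on activity change, negative = inhibition: -100% = full effect of reference inhibitor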); details: recombinant CYP1A2, luciferin-ME demethylation, luminescence; series mostly up to 11.4 µM
In short: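 20nM CYP1A2, 100uM Luciferin-ME (=Km), 100mM KPO4; cpd 10 min RT; +NADPH regen, 60 min RT; stop/detect 20 min; luminescence. Normalized to furafylline 57 uM = full inhibition.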

[4] = NFAT Signaling Pathway (AID 444); details: Jurkat NFAT-bla M1, carbachol, beta-lactamase ratio, 5 h; at 7.69 µM (top of the series) unless noted;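 further: carbachol stimulus at about its EC50 of 1 µM final; on the % scale 0 is the no-effect control and ±100 the full control effect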
In short: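 Jurkat cells carrying an NFAT-driven β-lactamase reporter and co-transfected muscarinic M1 receptor were treated with compound plus carbachol (1 uM final, an EC50 level) for 5 h at 37 °C. CCF4 loading followed for 1 h at RT; 460/530 nm ratio gave %activity.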

[5] = Stat Signaling Pathway (AID 446); details: ME-180 (cervical carcinoma) SIE beta-lactamase reporter, IL-6 stimulated, 5 h; at 7.69 µM (top of the series) unless noted;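 further: ME-180 cervical cancer cells given 40 pM IL-6 alongside compound; SIE-controlled beta-lactamase reporter measured as 460/530 nm FRET emission ratio; on the % scale 0 is the no-effect control and ±100 the full control effect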
In short: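 Emission at 460 and 530 nm (excitation 405 nm) reports SIE-controlled beta-lactamase in ME-180 cells. Cells received compound with 40 pM IL-6 for 5 hrs at 37 C; data scaled between 300 pM IL-6 and 125 nM JAK-inhibitor controls.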

[6] = molecular target: Glucocorticoid receptor (Homo sapiens) (UniProt P04150); test: GR-GFP Redistribution (AID 450;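 active means compounds whose dose series gives a full or clear partial fitted curve of increased nuclear translocation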; further: potency means the concentration at half of the fitted maximal effect); details: U2OS GR-GFP nuclear translocation, laser cytometry, 2 h
[7] = molecular target: Glucocorticoid receptor (Homo sapiens) (UniProt P04150); test: GR-EFC Redistribution (AID 451; calls by dose curve; further: potency means the concentration at half of the fitted maximal effect); details: CHO-K1 GR-EFC translocation, beta-gal luminescence, 2 h
In short: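 CHO-K1 cells stably expressing nuclear-localized β-gal enzyme acceptor and GR fused C-terminally to the enzyme donor fragment; ligand-driven nuclear translocation restores β-gal by complementation. Compounds titrated up to 46 uM final, 2 h at 37 °C; luminescence read.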

[8] = molecular target: Mitogen-activated protein kinase 10 (Mus musculus) (UniProt Q61831); test: JNK3 AlphaScreen Assay (AID 530); details: JNK3 lysate, c-Jun phosphorylation; series mostly up to 11.4 µM;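 further: kinase came from lysate of stimulated human HepG2 cells; signal reports phosphorylation of biotinylated GST-cJun 1-79 at Ser73 with 10 µM ATP; on the % scale 0 is the no-effect control and ±100 the full control effect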
In short: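 Biotinylated GST-cJun(1-79) served as substrate for JNK3 in HepG2 lysates stimulated with IL-1beta and TNF-alpha. ATP was 10 uM final, pH 7.6. Ser73 phosphorylation was quantified by AlphaScreen (680 nm excitation).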

[9] = molecular target: 3',5'-cyclic-AMP phosphodiesterase 4B (Homo sapiens) (UniProt Q07343); test: qHTS Assay for Inhibitors of PDE-IV (AID 607; active means well fitted activation curve with a large enough effect in the main read-out, with a control signal flat, not every such curve was filed as active; further: % of control where 0% means no effect); details: HEK293 ACTOne CNG channel cells, membrane potential fluorescence; series mostly up to 22.9 µM
In short: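 The readout is membrane depolarisation from a cAMP-sensing CNG channel, detected with a potential dye at ex 535/em 590. Cells were HEK293-derived (endogenous PDE-IV) at 1000 cells/well, titrated up to 22.9 uM final.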

[10] = molecular target: Cytochrome P450 2C19 (Homo sapiens) (UniProt P33261); test: qHTS Assay for Inhibitors and Substrates of Cytochrome P450 2C19 (AID 899; active means well fitted inhibition curve with a large enough effect; further: nearly all actives have a fitted effect of over 60% in size; further: potency means the concentration at half of the fitted maximal effect); details: recombinant CYP2C19, luciferin-H EGE luminescence; series mostly up to 11.4 µM
In short: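 Human CYP2C19 (5nM) with Luciferin-H EGE at 10uM (its KM) in 50mM KPO4 was preincubated with compound for 10 min at 37C. NADPH regeneration started a 60 min 37C reaction. Luciferin was read by luminescence, normalized to 57uM ketoconazole.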

Cytochrome P450 1A2 (Homo sapiens), sequence (P05177 whole entry, looked up): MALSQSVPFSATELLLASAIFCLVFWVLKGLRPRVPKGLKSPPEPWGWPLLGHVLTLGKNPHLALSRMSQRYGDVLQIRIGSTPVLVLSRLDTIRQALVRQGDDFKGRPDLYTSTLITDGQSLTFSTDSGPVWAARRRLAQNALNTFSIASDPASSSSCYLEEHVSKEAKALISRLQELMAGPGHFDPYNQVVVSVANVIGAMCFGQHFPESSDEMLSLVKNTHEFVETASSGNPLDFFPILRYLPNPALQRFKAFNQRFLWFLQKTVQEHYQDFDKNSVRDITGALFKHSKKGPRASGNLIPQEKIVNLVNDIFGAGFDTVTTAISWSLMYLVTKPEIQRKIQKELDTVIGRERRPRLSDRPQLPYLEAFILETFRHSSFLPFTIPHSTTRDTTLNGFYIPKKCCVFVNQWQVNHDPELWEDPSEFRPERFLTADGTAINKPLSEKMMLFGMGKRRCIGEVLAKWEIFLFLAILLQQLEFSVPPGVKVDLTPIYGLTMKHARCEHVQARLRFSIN
Glucocorticoid receptor (Homo sapiens), sequence (P04150 whole entry, looked up, the tested form may be a part): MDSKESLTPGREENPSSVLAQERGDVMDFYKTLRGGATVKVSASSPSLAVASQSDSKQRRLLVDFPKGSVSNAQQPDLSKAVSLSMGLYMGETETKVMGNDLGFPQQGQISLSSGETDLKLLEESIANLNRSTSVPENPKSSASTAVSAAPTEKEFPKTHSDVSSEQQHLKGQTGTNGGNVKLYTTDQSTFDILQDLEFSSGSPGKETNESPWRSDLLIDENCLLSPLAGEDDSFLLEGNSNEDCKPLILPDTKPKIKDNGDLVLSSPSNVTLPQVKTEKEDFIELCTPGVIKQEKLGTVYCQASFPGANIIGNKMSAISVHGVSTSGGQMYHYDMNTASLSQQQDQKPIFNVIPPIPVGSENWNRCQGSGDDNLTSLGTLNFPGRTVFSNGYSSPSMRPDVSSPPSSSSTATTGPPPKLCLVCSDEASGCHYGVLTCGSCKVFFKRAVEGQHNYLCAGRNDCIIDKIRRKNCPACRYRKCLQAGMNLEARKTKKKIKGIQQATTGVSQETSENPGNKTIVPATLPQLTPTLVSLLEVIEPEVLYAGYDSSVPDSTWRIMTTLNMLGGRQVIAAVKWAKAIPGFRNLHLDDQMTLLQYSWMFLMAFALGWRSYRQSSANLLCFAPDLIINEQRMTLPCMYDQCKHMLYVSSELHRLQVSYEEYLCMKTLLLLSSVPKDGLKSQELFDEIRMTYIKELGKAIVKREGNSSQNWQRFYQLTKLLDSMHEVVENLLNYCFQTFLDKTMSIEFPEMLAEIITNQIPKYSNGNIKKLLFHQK
Lysosomal acid glucosylceramidase (Homo sapiens), sequence (P04062 whole entry, looked up): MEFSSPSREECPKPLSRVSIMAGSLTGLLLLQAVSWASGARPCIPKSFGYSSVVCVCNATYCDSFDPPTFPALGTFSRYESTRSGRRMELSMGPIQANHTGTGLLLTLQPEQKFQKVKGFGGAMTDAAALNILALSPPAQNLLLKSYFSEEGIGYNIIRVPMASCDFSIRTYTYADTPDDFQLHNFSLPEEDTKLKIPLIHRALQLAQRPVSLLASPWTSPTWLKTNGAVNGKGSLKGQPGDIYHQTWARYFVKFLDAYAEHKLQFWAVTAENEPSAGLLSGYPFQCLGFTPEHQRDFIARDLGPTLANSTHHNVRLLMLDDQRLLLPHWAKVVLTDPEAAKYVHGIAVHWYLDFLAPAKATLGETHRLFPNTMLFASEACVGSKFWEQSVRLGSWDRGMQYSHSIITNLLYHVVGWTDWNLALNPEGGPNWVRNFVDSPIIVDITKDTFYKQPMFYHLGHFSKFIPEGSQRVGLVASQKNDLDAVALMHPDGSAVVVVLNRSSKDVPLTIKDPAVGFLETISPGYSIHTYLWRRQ
3',5'-cyclic-AMP phosphodiesterase 4B (Homo sapiens), sequence (Q07343 whole entry, looked up): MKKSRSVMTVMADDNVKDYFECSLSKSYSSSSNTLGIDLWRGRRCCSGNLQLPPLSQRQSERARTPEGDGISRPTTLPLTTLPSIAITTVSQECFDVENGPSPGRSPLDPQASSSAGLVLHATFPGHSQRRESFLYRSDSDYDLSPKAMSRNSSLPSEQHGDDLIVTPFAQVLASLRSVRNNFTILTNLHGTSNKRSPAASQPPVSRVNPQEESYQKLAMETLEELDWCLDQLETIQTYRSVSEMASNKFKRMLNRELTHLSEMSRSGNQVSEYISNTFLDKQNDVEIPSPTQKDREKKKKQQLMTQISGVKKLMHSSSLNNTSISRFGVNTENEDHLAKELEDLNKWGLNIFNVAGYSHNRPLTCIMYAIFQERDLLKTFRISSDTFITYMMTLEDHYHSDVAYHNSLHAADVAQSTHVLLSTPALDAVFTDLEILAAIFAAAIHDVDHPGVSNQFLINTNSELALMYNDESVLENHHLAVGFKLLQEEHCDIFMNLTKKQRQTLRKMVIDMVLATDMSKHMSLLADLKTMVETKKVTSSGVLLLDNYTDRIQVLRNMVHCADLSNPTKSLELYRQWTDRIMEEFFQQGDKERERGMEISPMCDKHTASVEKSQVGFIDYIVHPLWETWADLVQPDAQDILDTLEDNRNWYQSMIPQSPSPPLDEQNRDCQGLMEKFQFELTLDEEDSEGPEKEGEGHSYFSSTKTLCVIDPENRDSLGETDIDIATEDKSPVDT
Cytochrome P450 2C19 (Homo sapiens), sequence (P33261 whole entry, looked up): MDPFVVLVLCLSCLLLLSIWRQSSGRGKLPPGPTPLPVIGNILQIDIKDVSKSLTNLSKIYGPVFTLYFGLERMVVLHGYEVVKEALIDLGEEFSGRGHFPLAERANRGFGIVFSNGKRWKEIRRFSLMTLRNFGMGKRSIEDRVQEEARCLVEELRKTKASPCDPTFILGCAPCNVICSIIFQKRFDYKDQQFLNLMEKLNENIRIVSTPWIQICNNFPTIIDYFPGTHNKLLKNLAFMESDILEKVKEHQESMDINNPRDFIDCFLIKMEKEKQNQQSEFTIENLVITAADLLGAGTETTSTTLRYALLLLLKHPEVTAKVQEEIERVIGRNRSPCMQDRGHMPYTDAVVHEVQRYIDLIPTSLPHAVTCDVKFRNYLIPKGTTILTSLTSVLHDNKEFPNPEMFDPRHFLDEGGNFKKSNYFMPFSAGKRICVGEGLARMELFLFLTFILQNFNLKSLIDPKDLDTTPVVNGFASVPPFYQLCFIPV

| Compound | Potency [1] [µM] | activity change, negative = inhibition [2] [%] | Potency [3] | activity change, negative = inhibition [4] [%] | activity, negative = inhibition [5] [%] | Potency [6] [µM] | Potency [7] [µM] | Potency [8] | Potency [9] | Potency [10] | activity change, negative = inhibition [3] |
| --- | --- | --- | --- | --- | --- | --- | --- | --- | --- | --- | --- |
| C[C@@H]1O[C@@H](O)[C@@H](O)[C@H](O)[C@H]1O | > 11.4 | -1.53 | inactive | 13.9 | 6.79 | > 46 | > 9.22 | inactive | inactive | inactive | – |
| C/C(=N\NC(=O)c1ccncc1)c1ccc2ccccc2c1O | > 11.4 | 7.91 | 3.98 µM (active) | -7.25 | -3.43 | > 46 | > 9.22 | inactive | inactive | 0.501 µM (active) | – |
| CN(C)CCNc1ccccn1 | > 11.4 | -8.09 | inactive | 12.6 | 3.69 | > 46 | > 9.22 | inactive | inactive | inactive | – |
| COc1ccc2cc(C(=O)CCC(=O)O)ccc2c1 | > 11.4 | 1.75 | 0.794 µM (active) | 19.6 | 6.44 | > 46 | > 9.22 | inactive | inactive | 2 µM (active) | – |
| O=C(CCN1CCCCC1)N1CCc2c([nH]c3ccccc23)[C@H]1c1cccnc1 | > 11.4 | 4.71 | – | -15.8 | -6.32 | > 46 | > 9.22 | inactive | inactive | inactive | -19.7% [at 2.29 µM] |
| Clc1ccccc1C(Nc1ncccn1)Nc1ncccn1 | > 11.4 | 4.25 | inactive | 3.12 | 3.77 | > 46 | > 9.22 | inactive | inactive | inactive | – |
| Nc1ccn([C@H]2O[C@@H](COP(=O)(O)O)[C@@H](O)[C@H]2O)c(=O)n1 | > 11.4 | 5.49 | inactive | 12.4 | 4.03 | > 46 | > 9.22 | inactive | inactive | inactive | – |
| O[C@@H]1[C@@H](OCc2ccccc2)OC[C@H](O)[C@@H]1O | > 11.4 | 17.3 | inactive | -8.65 | 4.2 | > 46 | > 9.22 | inactive | inactive | inactive | – |
| CC(=O)OC(C)(C)N=Nc1ccc(Br)cc1 | > 11.4 | -5.95 | 3.16 µM (active) | 14.8 | 2.84 | > 46 | > 9.22 | inactive | inactive | 1.26 µM (active) | – |
| Clc1nc(NCCc2ccccc2)c2ncn(-c3ccccc3)c2n1 | > 11.4 | -9.15 | 0.501 µM (active) | -0.663 | -22.9 | > 46 | > 9.22 | inactive | inactive | 0.501 µM (active) | – |
| S=c1c2[nH]cnc2ncn1CCSc1ncnc2nc[nH]c12 | > 11.4 | -5.47 | inactive | 23.1 | 7.7 | > 46 | > 9.22 | inactive | inactive | inactive | – |
| N=C(c1ccc2ccccc2c1)c1ccccc1Cc1ccccc1 | > 11.4 | 0.881 | 0.501 µM (active) | -18 | -1.68 | > 46 | > 9.22 | inactive | inactive | 3.98 µM (active) | – |
| O=c1[nH]c(=S)c2[nH]c(=O)n(-c3ccccc3)c2[nH]1 | > 11.4 | 12.1 | inactive | 15.1 | 8.32 | > 46 | > 9.22 | inactive | inactive | inactive | – |
